# This is a sample that favours compounds with a hit; in the whole collection about 2.4% have one here.
# Pol eta inh: DNA polymerase eta (human) inhibition; recombinant Pol eta, fluorescent DNA replication assay; Potency, µM (top dose mostly 114 µM), for the others: at the top dose activity change, negative = inhibition, actives largely listed as inhibitors; 390,000 tested, 1.2% active; also: % is scaled to controls: 0 for no effect and ±100 for the full control effect
#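 Fluorescent replication assay: 50 nM final substrate added after a 15 min room-temperature compound preincubation with 10 nM enzyme. Signal taken at 0 min and again at 10 min.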
# FEN1 inhibitor: human FEN1 inhibition. P39748. Potency, µM (highest dose often 114 µM), for the others: at the top dose activity change, negative = inhibition, usual class: inhibitors. 390,000 tested, 0.35% active. AID 588795. Recombinant FEN1 flap cleavage, fluorescence, 15 min; also: % is scaled to controls: 0 for no effect and ±100 for the full control effect; nearly all actives have a fitted effect of over 65% in size
#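 Compounds are tested as a concentration series against 10 nM FEN1; after a 15 min room-temperature preincubation, 50 nM substrate starts cleavage, with plate reads at 0 and 15 min. Normalized responses are fitted by a Hill equation.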
# Pol kappa inh: inhibitors of human DNA polymerase kappa; Q9UBT6; purified Pol kappa, fluorescent DNA synthesis assay, 10 min; Potency, µM (titrated, usually from 107 µM), for the others: at the top dose activity, negative = inhibition, hits mostly inhibitors; 400,000 tested, 0.53% active; AID 588579; also: % is scaled to controls: 0 for no effect and ±100 for the full control effect
#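 Inhibition of 10 nM Pol kappa is measured by a fluorescent read-out at 0 and 10 min following addition of 50 nM substrate (final), with a 15-min room-temperature compound preincubation.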
# POLI inh: inhibitors of human DNA polymerase iota; Pol iota fluorescent replication assay, 10 min; Potency, µM (highest dose often 115 µM), for the others: at the highest dose activity, negative = inhibition, usual class: inhibitors; 390,000 tested, 1% active
#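 Fluorescent replication assay read twice, at 0 min and 10 min after adding 50 nM (final) substrate. Enzyme (10 nM) and compounds were first incubated 15 min at room temperature; enzyme-free buffer wells were negative controls.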
# WRN helicase inh: blocks human WRN helicase; Q14191; WRN helicase unwinding, fluorescent forked duplex, kinetic; Potency, µM (doses to about 114 µM), for inactives: top-dose activity change, negative = inhibition, most hits filed as inhibitors; 360,000 tested, 0.46% active; AID 651768; also: % is scaled to controls: 0 for no effect and ±100 for the full control effect; nearly all actives have a fitted effect of over 55% in size
#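 Kinetic fluorescence helicase assay: unwinding of a quenched forked DNA duplex (100 nM final) with 2 mM ATP final raises red fluorescence (525/598 nm). Compounds sat 15 min at room temperature with 20 nM WRN beforehand.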
# POLB inh: inhibitors of human DNA polymerase beta. Pol beta primer extension/strand displacement, fluorescence kinetic. Potency, µM (top dose mostly 114 µM), inactives show at the highest dose activity change, negative = inhibition, hits mostly inhibitors. 340,000 tested, 1.3% active. AID 485314; also: % is scaled to controls: 0 for no effect and ±100 for the full control effect
#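 Human Pol beta at 10 nM; strand-displacement substrate 50 nM final. Compound exposure 15 min at room temperature before start, reaction 10 min at room temperature.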
# * = called active by the depositor; ? = inconclusive; / = not tested or not shown; ! = a repeat was not active; [ ] = dose if it differs, or a comment. Calls follow the shape of the dose curve; as a rule, active = well fitted curve in the direction sought with a large enough effect; inconclusive = small, poorly fitted or top-dose-only effect, or another doubt; inactive = no such curve, though single readings can be large; an effect the other way counts as inactive or inconclusive. Potency is read from the fitted curve at half-maximal effect.
SMILES,Pol eta inh,FEN1 inhibitor,Pol kappa inh,POLI inh,WRN helicase inh,POLB inh
CC(C)CCNC(=O)C1CCCN(S(=O)(=O)c2ccc3c(c2)CC(C)N3C(=O)C2CC2)C1 (configuration not stated),-17%,8%,16%,-10%,3%,-5%
O=CN/C=C/c1cc(O)ccc1O,50µM*,18µM*,45µM*,22µM*,-34%,?
CCCC(=O)N(Cc1cc(=O)[nH]c2ccccc12)c1cccc(C)c1,-3%,1%,-5%,34%,-2%,7%
Cc1ccc(-c2nn3c(C)nnc3s2)cc1NC(=O)c1ccc(-c2cccc(Cl)c2)o1,?,?,-24%,32µM*,50µM*,7.1µM*
CCCC(=O)N1CCN(c2nc3ccc(Br)cc3s2)CC1,-22%,25µM*,-12%,-10%,3%[11.6 µM],0%
O=S1(=O)CC(N2CCN(c3ccccn3)CC2)CN1Cc1ccccc1 (configuration not stated),/,/,/,/,-1%,/
CCCCc1nn2c(=O)cc(COC(=O)c3cccc(NC(=O)c4cccc(Cl)c4)c3)nc2s1,2%,0%,-7%[60.1 µM],0%,/,22%
Clc1cccc(Nc2ncnc3ccc(Br)cc23)c1,-16%,-24%,-19%,100µM*,-24%,7%
Cc1nn(CC(=O)NCc2cccc(F)c2)c(=O)c2cccn12,-15%,1%,89µM*,?,-4%[11.6 µM],0%
Cc1cc(C)c(C)c(S(=O)(=O)ON2C(=O)c3ccccc3C2=O)c1C,-14%,-19%,-8%,-16%,?,3%
CCOC(=O)N1CCC(NC(=O)Cn2ncc3ccccc32)CC1,-5%,4%,-4%,26%,-12%[57.1 µM],10%
Cc1nc(NC(=O)CSc2ccc(-c3nc4ccccc4[nH]3)cn2)sc1C,-17%,-12%,-17%,155%,-6%,-11%
CCOc1ccc2nc(NC(=O)CSc3nc(-c4ccccc4)c(C#N)c(=O)[nH]3)sc2c1,50µM*,-11%,-19%,?,?,-27%
CCC1Nc2ncnc(N3CCCCC3)c2N(Cc2ccccc2)C1=O (configuration not stated),89µM*,8%,2%,?,7%[11.6 µM],/
COP(=O)(OC)OC(C(=O)c1ccccc1)c1ccc(Cl)cc1 (configuration not stated),/,/,/,/,-3%,/
Cc1cccc(C)c1NC(=O)C1(C)CSCC(=O)N1Cc1cccc(C(F)(F)F)c1 (configuration not stated),/,/,/,/,-5%,/
COc1ccc(-c2nc(CSCC(=O)N3CCN(c4ccc(F)cc4)CC3)c(C)o2)cc1,-7%,-8%,-7%,0%,/,-21%
O=C(/C=C/c1ccco1)NC(=S)Nc1ccccc1N1CCCC1,14%,?,-18%[60.1 µM],30%,-9%,1%
Cn1c(O)c(/C=N/NC(=O)c2cc3ccccc3cc2O)c2ccccc21,-20%,4%,-23%,?,-24%,?
Cc1ccc(NC(=O)Nc2ccc3c(c2)N(C)C(=O)CS3)nc1,-29%,3%,-2%,89µM*,-17%[57.1 µM],?
COc1ccc(Cn2c(SCc3ccc(C(=O)NCc4ccc(C)cc4)cc3)nc3cccnc32)cc1,-5%,?,-36%,79µM*,/,13%
Cc1c(C)c2c(cc(C)c3c(-c4ccc(Br)cc4)coc32)oc1=O,-3%,6%,-5%,-4%,/,12%
O=C(O)CCC(=O)N1CCc2cc(S(=O)(=O)N3CC=C(c4ccccc4)CC3)ccc21,?,-2%,?,?,-1%,22µM*
COc1cc2ccc(=O)oc2c(OC)c1OC,/,/,-1%[60.1 µM],/,/,/
O=C(CSc1nn(-c2ccc(F)cc2)c(=S)s1)NC(=O)NCc1ccco1,2%,5%,-4%,?,-14%,45µM*
SMILES,Pol eta inh,FEN1 inhibitor,Pol kappa inh,POLI inh,WRN helicase inh,POLB inh
Oc1ccc(/C=C/c2ccnc3ccccc23)cc1,-16%,2%,-10%,90%,6%,5%
CC1(C)Cc2c(C#N)c(N3CCN(C(=O)c4ccccc4)CC3)nc(-c3ccco3)c2CS1,32µM*,-15%,-22%,?,?,28µM*
O=C(O)CN1C(=O)c2ccc(Oc3cccc4c3C(=O)N(CC(=O)O)C4=O)cc2C1=O,79µM*,-20%,-7%,17%,-7%[57.1 µM],-23%
CC1Cc2ccccc2N1C(=O)COC(=O)c1ccc(N(C)C)cc1 (configuration not stated),7.9µM*,-9%,50µM*,13µM*,56µM*,/
COc1cc(-c2noc(CN3CCN(c4ccccc4)CC3)n2)cc(OC)c1OC,-17%,1%,-6%,4%,/,35%
Cc1cccc(C)c1NC(=O)/C(C#N)=C/c1ccc(-c2ccc(C(=O)O)cc2)o1,50µM*,4%,?,-9%,-20%,?
COc1cc(/C=C2\SC(=S)N(c3cccnc3)C2=O)ccc1O,4%,-25%,?,?,?,?
C/C(=N/NS(=O)(=O)c1ccccc1)c1c[nH]c2ccccc12,0%,16%,-33%,89µM*,2%[11.6 µM],18%
O=C(N/N=C/c1ccc(Cl)c([N+](=O)[O-])c1)c1ccc2nc[nH]c2c1,?,?,-15%,-3%,-26%,40µM*
CC(=O)N1CCCc2cc(S(=O)(=O)N3CCCC(C(=O)NC(C)C)C3)ccc21 (configuration not stated),-11%,-5%,-1%[60.1 µM],13%,/,6%
CC(=O)Nc1ccc(/C(C)=N\NC(=O)c2ccc(-c3ccccc3)cc2)cc1,/,/,/,/,/,40µM*
CC(C)(C)C1CCc2c(sc3nc(-c4cc5cc(Br)ccc5oc4=O)[nH]c(=O)c23)C1 (configuration not stated),-4%,-1%,1%,-25%,/,3%
O=C(NCc1ccc(F)cc1)c1cnc(N2CCCCC2)c2ccccc12,-16%,1%,-10%[60.1 µM],22%,/,-11%
COc1ccc(/C=N/NC(=O)c2cc3cc(OC)c(OC)cc3[nH]2)cc1,?,-31%,-76%,-22%,?,6.3µM*
O=C(Nc1cccn2nc(COCCO)nc12)C(c1ccccc1)c1ccccc1,/,/,/,/,-4%,/
COc1cc(/C=C/C(=O)OCC(=O)Nc2ccc(S(N)(=O)=O)cc2)ccc1O,50µM*,-16%,?,?,-14%,1%
Cn1ncc(C#N)c1/N=C/N1CCCC1,-6%,8%,7%,-4%,1%,89µM*
COc1cccc(NC(=O)Cn2nnc(C(=O)NCCc3ccccc3)c2N)c1,8%,12%,-34%,32µM*,-15%[11.6 µM],?
O=C(O)C(Cc1ccccc1)N1C(=O)/C(=C/c2ccccc2)SC1=S (configuration not stated),-21%,-3%,2%,2%,1%,2%

# Source: PubChem BioAssay (National Center for Advancing Translational Sciences (NCATS))
